# This excerpt belongs to a sample that is enriched for the strongest signals.
# B1: Epa3to1 (Candida glabrata) (protein)
# chain: MGSSHHHHHHSSGLVPRGSHMKRELSSQNPFGYPIGCSPQDVAIIPGLTMELYSYPIVSGTPPNCYDASYVDPEYPRTGYLKRKMVGKSTGVTGNLNYKYSVEKACMVKYGNLPAGYNYNEPLTVSNFTMILYGYFKAQTTGLHTFFVNADDLLYINFGAGNAFDCCKREDSKTKLGEYVAYDIWHVDSSKNKVSLFLEKDLYYPIRMFFNNREYDSSLDLSFSVNGATDQISDFSGYLYSVPDQPDTCPAHIGYDTTCR
# Key:
# Assay in all cases: glycan array binding signal (z-score within array); higher = stronger binding
# Conditions in all cases: glycan notation: IUPAC condensed, linker removed
# [1] = molecular target: Fuc(a1-2)Gal(b1-3)GalNAc(b1-3)Gal(a1-4)Gal(b1-4)Glc
# Method in brief: (§1)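 Negative Z-scores can be read as non-binding. The Z-score is calculated within each array and then averaged across arrays of one protein sequence at different concentrations or buffers and across linkers. Arrays, 3228 in all, were curated from the Consortium for Functional Glycomics database and kept only where the protein sequence was available.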
# [2] = molecular target: Fuc(a1-2)Gal(b1-3)[Fuc(a1-4)]GlcNAc(b1-2)Man(a1-3)[Fuc(a1-2)Gal(b1-3)[Fuc(a1-4)]GlcNAc(b1-2)Man(a1-6)]Man(b1-4)GlcNAc(b1-4)[Fuc(a1-6)]GlcNAc(b1-4)[Fuc(a1-6)]GlcNAc
# Method in brief: as §1
# [3] = molecular target: Fuc(a1-2)[Gal(a1-3)]Gal(b1-3)GlcNAc(b1-3)GalNAc
# Method in brief: as §1
# [4] = molecular target: Fuc(a1-2)[Gal(a1-3)]Gal(b1-4)GlcNAc(b1-6)GalNAc
# Method in brief: as §1
# [5] = molecular target: Fuc(a1-2)[GalNAc(a1-3)]Gal(b1-3)GlcNAc
# Method in brief: as §1
# [6] = molecular target: Fuc(a1-2)[GalNAc(a1-3)]Gal(b1-3)GlcNAc(b1-2)Man(a1-3)[Fuc(a1-2)[GalNAc(a1-3)]Gal(b1-3)GlcNAc(b1-2)Man(a1-6)]Man(b1-4)GlcNAc(b1-4)[Fuc(a1-6)]GlcNAc
# Method in brief: as §1
# [7] = molecular target: Fuc(a1-3)[Gal(b1-4)]Glc6S
# Method in brief: as §1
# [8] = molecular target: Fuc(a1-3)[Gal(b1-4)]GlcNAc(b1-2)Man(a1-3)[Fuc(a1-3)[Gal(b1-4)]GlcNAc(b1-2)Man(a1-6)]Man(b1-4)GlcNAc(b1-4)[Fuc(a1-6)]GlcNAc
# Method in brief: as §1
# [9] = molecular target: Fuc(a1-3)[GalNAc(b1-4)]GlcNAc6S
# Method in brief: as §1
# [10] = molecular target: Gal(a1-3)Gal(b1-3)GlcNAc(b1-2)Man(a1-3)[Gal(a1-3)Gal(b1-3)GlcNAc(b1-2)Man(a1-6)]Man(b1-4)GlcNAc(b1-4)GlcNAc
# Method in brief: as §1
# [11] = molecular target: Gal(a1-3)Gal(b1-3)GlcNAc(b1-3)GalNAc
# Method in brief: as §1
# [12] = molecular target: Gal(a1-3)Gal(b1-4)GlcNAc(b1-6)GalNAc
# Method in brief: as §1
# [13] = molecular target: Gal(a1-3)Gal(b1-4)[Fuc(a1-3)]GlcNAc(b1-2)Man(a1-3)[Gal(a1-3)Gal(b1-4)[Fuc(a1-3)]GlcNAc(b1-2)Man(a1-6)]Man(b1-4)GlcNAc(b1-4)GlcNAc
# Method in brief: as §1
# Gal(a1-4)GlcNAc = molecular target: Gal(a1-4)GlcNAc
# Method in brief: as §1
# Gal(a1-6)Glc = molecular target: Gal(a1-6)Glc
# Method in brief: as §1
# [14] = molecular target: Gal(b1-3)GalNAc(b1-4)Gal(b1-4)Glc
# Method in brief: as §1
# [15] = molecular target: Gal(b1-3)GlcNAc(a1-6)Gal(b1-4)GlcNAc
# Method in brief: as §1
# [16] = molecular target: Gal(b1-3)GlcNAc(b1-3)Gal(b1-3)GlcNAc
# Method in brief: as §1
# [17] = molecular target: Gal(b1-3)GlcNAc(b1-3)Gal(b1-4)GlcNAc
# Method in brief: as §1
# [18] = molecular target: Gal(b1-3)GlcNAc(b1-3)Gal(b1-4)[Fuc(a1-3)]GlcNAc(b1-6)[Gal(b1-3)GlcNAc(b1-3)]Gal(b1-4)Glc
# Method in brief: as §1
# [19] = molecular target: Gal(b1-3)[Fuc(a1-4)]GlcNAc(b1-2)Man
# Method in brief: as §1
# [20] = molecular target: Gal(b1-3)[Fuc(a1-4)]GlcNAc(b1-3)Gal(b1-4)[Fuc(a1-3)]GlcNAc
# Method in brief: as §1
# [21] = molecular target: Gal(b1-3)[Neu5Ac(a2-6)]GalNAc
# Method in brief: as §1
# [22] = molecular target: Gal(b1-4)GlcNAc(b1-2)Man(a1-3)[Gal(b1-4)GlcNAc(b1-2)Man(a1-6)][GlcNAc(b1-4)]Man(b1-4)GlcNAc(b1-4)[Fuc(a1-6)]GlcNAc
# Method in brief: as §1
# [23] = molecular target: Gal(b1-4)GlcNAc(b1-2)Man(a1-3)[GlcNAc(b1-4)][Gal(b1-4)GlcNAc(b1-2)Man(a1-6)]Man(b1-4)GlcNAc(b1-4)GlcNAc
# Method in brief: as §1
# [24] = molecular target: Gal(b1-4)GlcNAc(b1-2)Man(a1-3)[Man(a1-6)]Man(b1-4)GlcNAc(b1-4)GlcNAc
# Method in brief: as §1
# [25] = molecular target: Gal(b1-4)GlcNAc(b1-2)[Gal(b1-4)GlcNAc(b1-4)]Man(a1-3)[GlcNAc(b1-4)][Gal(b1-4)GlcNAc(b1-2)Man(a1-6)]Man(b1-4)GlcNAc(b1-4)GlcNAc
# Method in brief: as §1
# [26] = molecular target: Gal(b1-4)GlcNAc(b1-2)[Gal(b1-4)GlcNAc(b1-6)]Man(a1-6)[Gal(b1-4)GlcNAc(b1-2)Man(a1-3)]Man(b1-4)GlcNAc(b1-4)[Fuc(a1-6)]GlcNAc
# Method in brief: as §1
# [27] = molecular target: Gal(b1-4)GlcNAc(b1-3)Gal(b1-4)GlcNAc(b1-2)[Gal(b1-4)GlcNAc(b1-3)Gal(b1-4)GlcNAc(b1-6)]Man(a1-6)[Gal(b1-4)GlcNAc(b1-3)Gal(b1-4)GlcNAc(b1-2)Man(a1-3)]Man(b1-4)GlcNAc(b1-4)GlcNAc
# Method in brief: as §1
# [28] = molecular target: Gal(b1-4)GlcNAc(b1-3)Gal(b1-4)GlcNAc(b1-3)Gal(b1-4)GlcNAc(b1-3)Gal(b1-4)GlcNAc(b1-2)Man(a1-3)[Gal(b1-4)GlcNAc(b1-3)Gal(b1-4)GlcNAc(b1-3)Gal(b1-4)GlcNAc(b1-3)Gal(b1-4)GlcNAc(b1-2)Man(a1-6)]Man(b1-4)GlcNAc(b1-4)GlcNAc
# Method in brief: as §1
# [29] = molecular target: Gal(b1-4)GlcNAc(b1-3)[Fuc(a1-3)GlcNAc(b1-6)]Gal(b1-4)Glc
# Method in brief: as §1
# [30] = molecular target: Gal(b1-4)GlcNAc(b1-6)Gal(b1-4)GlcNAc
# Method in brief: as §1
# Gal3S6S(b1-4)GlcNAc = molecular target: Gal3S6S(b1-4)GlcNAc
# Method in brief: as §1
# Gal6S(b1-3)GlcNAc6S = molecular target: Gal6S(b1-3)GlcNAc6S
# Method in brief: as §1
# Gal6S(b1-4)Glc6S = molecular target: Gal6S(b1-4)Glc6S
# Method in brief: as §1
# Gal6S(b1-4)GlcNAc6S = molecular target: Gal6S(b1-4)GlcNAc6S
# Method in brief: as §1
# GalNAc(b1-3)Gal = molecular target: GalNAc(b1-3)Gal
# Method in brief: as §1
# GlcA(b1-6)Gal = molecular target: GlcA(b1-6)Gal
# Method in brief: as §1
# [31] = molecular target: GlcNAc(a1-4)Gal(b1-3)GlcNAc
# Method in brief: as §1
# [32] = molecular target: GlcNAc(a1-4)Gal(b1-4)GlcNAc
# Method in brief: as §1
# [33] = molecular target: GlcNAc(a1-4)Gal(b1-4)GlcNAc(b1-3)Gal(b1-4)[Fuc(a1-3)]GlcNAc(b1-3)Gal(b1-4)[Fuc(a1-3)]GlcNAc
# Method in brief: as §1
# [34] = molecular target: GlcNAc(b1-2)[GlcNAc(b1-6)]Man(a1-6)[GlcNAc(b1-2)Man(a1-3)]Man(b1-4)GlcNAc(b1-4)GlcNAc
# Method in brief: as §1
# GlcNAc(b1-3)Fuc = molecular target: GlcNAc(b1-3)Fuc
# Method in brief: as §1
# [35] = molecular target: GlcNAc(b1-3)Gal(b1-4)GlcNAc(b1-3)GalNAc
# Method in brief: as §1
# [36] = molecular target: GlcNAc(b1-4)GlcNAc(b1-4)GlcNAc(b1-4)GlcNAc(b1-4)GlcNAc
# Method in brief: as §1
# [37] = molecular target: Neu5Ac(a2-3)Gal(b1-4)GlcNAc(b1-6)[Neu5Ac(a2-3)Gal(b1-3)]GalNAc
# Method in brief: as §1
# [38] = molecular target: Neu5Ac(a2-3)Gal(b1-4)GlcNAc6S
# Method in brief: as §1
# [39] = molecular target: Neu5Ac(a2-3)[GalNAc(b1-4)]Gal(b1-4)GlcNAc
# Method in brief: as §1
# [40] = molecular target: Neu5Ac(a2-6)Gal(b1-4)GlcNAc(b1-2)Man
# Method in brief: as §1
# [41] = molecular target: Neu5Ac(a2-6)Gal(b1-4)GlcNAc(b1-3)Gal(b1-3)GlcNAc
# Method in brief: as §1
# [42] = molecular target: Neu5Ac(a2-6)Gal(b1-4)GlcNAc(b1-3)Gal(b1-4)GlcNAc(b1-3)Gal(b1-4)GlcNAc(b1-2)Man(a1-3)[Neu5Ac(a2-6)Gal(b1-4)GlcNAc(b1-3)Gal(b1-4)GlcNAc(b1-3)Gal(b1-4)GlcNAc(b1-2)Man(a1-6)]GalNAc
# Method in brief: as §1
# [43] = molecular target: Neu5Ac(a2-6)GalNAc(b1-4)GlcNAc6S
# Method in brief: as §1
# [44] = molecular target: Neu5Ac(a2-8)Neu5Ac(a2-8)Neu5Ac(a2-3)Gal(b1-4)Glc
# Method in brief: as §1
binder,measurement,setting,value
B1,glycan array binding signal (z-score),[1],-0.161
same,glycan array binding signal (z-score),[2],-0.07
same,glycan array binding signal (z-score),[3],-0.274
same,glycan array binding signal (z-score),[4],-0.462
same,glycan array binding signal (z-score),[5],0.225
same,glycan array binding signal (z-score),[6],-0.204
same,glycan array binding signal (z-score),[7],0.568
same,glycan array binding signal (z-score),[8],0.093
same,glycan array binding signal (z-score),[9],-0.498
same,glycan array binding signal (z-score),[10],0.169
same,glycan array binding signal (z-score),[11],-0.594
same,glycan array binding signal (z-score),[12],0.248
same,glycan array binding signal (z-score),[13],-0.206
same,glycan array binding signal (z-score),Gal(a1-4)GlcNAc,3.41
same,glycan array binding signal (z-score),Gal(a1-6)Glc,1.7
same,glycan array binding signal (z-score),[14],5.3
same,glycan array binding signal (z-score),[15],0.409
same,glycan array binding signal (z-score),[16],-0.713
same,glycan array binding signal (z-score),[17],-0.502
same,glycan array binding signal (z-score),[18],-0.061
same,glycan array binding signal (z-score),[19],-0.37
same,glycan array binding signal (z-score),[20],-0.87
same,glycan array binding signal (z-score),[21],5.48
same,glycan array binding signal (z-score),[22],-0.745
same,glycan array binding signal (z-score),[23],-0.291
same,glycan array binding signal (z-score),[24],3.23
same,glycan array binding signal (z-score),[25],0.229
same,glycan array binding signal (z-score),[26],0.071
same,glycan array binding signal (z-score),[27],7.55
same,glycan array binding signal (z-score),[28],-0.05
same,glycan array binding signal (z-score),[29],2.39
same,glycan array binding signal (z-score),[30],0.054
same,glycan array binding signal (z-score),Gal3S6S(b1-4)GlcNAc,0.487
same,glycan array binding signal (z-score),Gal6S(b1-3)GlcNAc6S,4.12
same,glycan array binding signal (z-score),Gal6S(b1-4)Glc6S,6.81
same,glycan array binding signal (z-score),Gal6S(b1-4)GlcNAc6S,9.56
same,glycan array binding signal (z-score),GalNAc(b1-3)Gal,0.105
same,glycan array binding signal (z-score),GlcA(b1-6)Gal,0.35
same,glycan array binding signal (z-score),[31],-0.807
same,glycan array binding signal (z-score),[32],-0.345
same,glycan array binding signal (z-score),[33],-0.037
same,glycan array binding signal (z-score),[34],-0.435
same,glycan array binding signal (z-score),GlcNAc(b1-3)Fuc,-0.291
same,glycan array binding signal (z-score),[35],0.229
same,glycan array binding signal (z-score),[36],4.95
same,glycan array binding signal (z-score),[37],-0.382
same,glycan array binding signal (z-score),[38],-0.83
same,glycan array binding signal (z-score),[39],-0.706
same,glycan array binding signal (z-score),[40],-0.272
same,glycan array binding signal (z-score),[41],4.57
same,glycan array binding signal (z-score),[42],0.07
same,glycan array binding signal (z-score),[43],-0.365
same,glycan array binding signal (z-score),[44],0.154

# Source: the supplement of paper PMC8728848
